Several values for one entry are separate records, joined by “and”; a condition that tells them apart may be missing. Identical values can stand only once. Hit rate of the full screen: of about 5,500 compounds, about 2,000 (36%) were called active. About 18% were inconclusive and are not listed. No stated cut-off is given here; in the data, active means normalized growth mostly below about 0.91 (no sharp cut-off); inconclusive means no clear call, values can overlap the other calls; inactive means mostly above about 0.92. This is one part of the list.
Assay: chemical genetic growth profiling, strain panel (AID 1159580);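 further: tested at 20 µM; growth read once vehicle control cultures reached saturation at 30 °C; 1 = growth at the plate median or of vehicle wells; lower values mean less growth of the strain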
Conditions: S. cerevisiae deletion strains, growth OD

Measured: normalized growth

N#C/C(=C\c1ccc(O)cc1)C(=O)O
inactive: locus YAL013W, strain DEP1, hits give low values 0.988 | locus YAL021C, strain ccr4, hits give low values 0.979 | locus YAL026C, strain drs2, hits give low values 1 | locus YAL030W, strain snc1, hits give low values 1.01 | locus YBL061C, strain skt5, hits give low values 1.01 | locus YBR009C, strain hhf1, hits give low values 1.02 | locus YBR021W, strain FUR4, hits give low values 1.02 | locus YBR023C, strain chs3, hits give low values 1 | locus YBR171W, strain sec66, hits give low values 0.991 | locus YBR229C, strain ROT2, hits give low values 0.956 | locus YBR231C, strain swc5, hits give low values 1.01 | locus YBR279W, strain paf1, hits give low values 1 | locus YCL011C, strain gbp2, hits give low values 0.987 | locus YCL016C, strain dcc1, hits give low values 1.01 | locus YCL029C, strain bik1, hits give low values 0.997 | locus YCL061C, strain MRC1, hits give low values 0.993 | locus YCL069W, strain vba3, hits give low values 0.996 | locus YCR088W, strain abp1, hits give low values 0.987 | locus YDL005C, strain med2, hits give low values 0.997 | locus YDL035C, strain GPR1, hits give low values 0.994 | locus YDL040C, strain nat1, hits give low values 1 | locus YDL074C, strain BRE1, hits give low values 0.966 | locus YDL101C, strain DUN1, hits give low values 0.951 | locus YDL134C, strain PPH21, hits give low values 0.987 | locus YDL185W, strain tfp1, hits give low values 0.976 | locus YDL192W, strain arf1, hits give low values 0.993 | locus YDR001C, strain nth1, hits give low values 0.996 | locus YDR069C, strain doa4, hits give low values 1 | locus YDR101C, strain arx1, hits give low values 1.01 | locus YDR137W, strain rgp1, hits give low values 0.992 | locus YDR150W, strain NUM1, hits give low values 0.981 | locus YDR159W, strain sac3, hits give low values 1.01 | locus YDR162C, strain NBP2, hits give low values 0.937 | locus YDR195W, strain ref2 0.988 | locus YDR297W, strain sur2, hits give low values 0.997 | locus YDR318W, strain mcm21, hits give low values 1.04 | locus YDR334W, strain swr1, hits give low values 0.961 | locus YDR335W, strain msn5, hits give low values 1 | locus YDR388W, hits give low values 1.01 | locus YDR392W, strain spt3, hits give low values 0.972 | locus YDR502C, strain sam2, hits give low values 0.987 | locus YEL003W, strain gim4, hits give low values 0.989 | locus YEL037C, strain rad23, hits give low values 0.986 | locus YEL061C, strain CIN8 (second series), hits give low values 0.984 | locus YEL061C, strain CIN8, hits give low values 0.984 | locus YER015W, strain faa2, hits give low values 1 | locus YER016W, strain bim1, hits give low values 1.01 | locus YER110C, hits give low values 0.999 | locus YER111C, strain swi4, hits give low values 0.999 | locus YER155C, strain BEM2 (second series), hits give low values 1.01 | locus YER155C, strain BEM2, hits give low values 0.987 | locus YER167W, strain BCK2, hits give low values 1.01 | locus YFR010W, strain ubp6, hits give low values 0.983 | locus YGL078C, strain dbp3, hits give low values 0.985 | locus YGL086W, strain mad1, hits give low values 1.02 | locus YGL167C, strain pmr1, hits give low values 1.01 | locus YGL173C, strain kem1, hits give low values 1 | locus YGL227W, strain vid30, hits give low values 0.998 | locus YGL240W, strain doc1, hits give low values 1.03 | locus YGL248W, strain PDE1, hits give low values 0.976 | locus YGL253W, strain hxk2, hits give low values 0.999 | locus YGR078C, strain PAC10, hits give low values 0.97 | locus YGR135W, strain pre9, hits give low values 0.988 | locus YGR229C, strain SMI1, hits give low values 0.996 | locus YGR252W, strain gcn5, hits give low values 1.09 | locus YHR013C, strain ard1, hits give low values 1.02 | locus YHR027C, strain rpn1, hits give low values 0.99 | locus YHR030C, strain SLT2, hits give low values 0.997 and 1.06 | locus YHR079C, strain IRE1 (second series), hits give low values 1 | locus YHR079C, strain IRE1, hits give low values 1.07 | locus YHR094C, strain hxt1, hits give low values 0.998 | locus YHR129C, strain ARP1, hits give low values 0.986 | locus YHR142W, strain chs7, hits give low values 0.954 | locus YHR200W, strain rpn10, hits give low values 0.996 | locus YIL066C, strain RNR3, hits give low values 0.981 | locus YIL073C, strain SPO22, hits give low values 1.1 | locus YIL125W, strain kgd1, hits give low values 0.997 | locus YIR030C, strain dcg1, hits give low values 0.988 | locus YJL092W, strain hpr5, hits give low values 0.979 | locus YJL095W, strain BCK1 (second series), hits give low values 1 | locus YJL095W, strain BCK1, hits give low values 0.979 and 1.08 | locus YJL115W, strain asf1, hits give low values 0.988 | locus YJL129C, strain trk1, hits give low values 0.98 | locus YJL134W, strain LCB3, hits give low values 0.983 | locus YJL154C, strain vps35, hits give low values 0.975 | locus YJL164C, strain tpk1, hits give low values 1 | locus YJL166W, strain qcr8, hits give low values 1.01 | locus YJL168C, strain set2, hits give low values 0.992 | locus YJL187C, strain SWE1 (second series), hits give low values 0.96 | locus YJL187C, strain SWE1, hits give low values 1 | locus YJR043C, strain POL32, hits give low values 1.04 | locus YJR066W, strain TOR1, hits give low values 0.992
